Most compounds without a hit are left out; they make up all but 2.3% or so of the library.
FAS TE block: blocks the thioesterase domain of human fatty acid synthase. P49327. recombinant FAS-TE, OMFH fluorogenic substrate, fluorescence endpoint. inhibition, % at 15 µM. actives 0.67% (n = 360,000);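 active = compounds whose normalised, plate-corrected inhibition of enzyme fluorescence in the single-dose primary screen is 50% or more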
TAG inh: reduces triacylglycerol accumulation in H9c2 cells; Nile Red lipid (TAG) fluorescence; cells loaded with 200 µM oleic acid; inhibition, % at 12.5 µM; actives 0.66% (n = 230,000); AID 651582;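 active = pattern-corrected inhibition of lipid staining of at least 50% with the nuclear-stain viability signal not falling by more than 50%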
Calpain2 inh: calpain II (pig) inhibition. purified calpain II, fluorogenic peptide substrate, 30 min. inhibition, % at 16 µM. actives 0.37% (n = 220,000). AID 1236;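 active = inhibition above about 50%, limit read from the data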
MIN6 prolif: induces beta-cell replication in MIN6 cells. MIN6 cells proliferation, ATPlite luminescence, 48 h; cells starved in 0.2% serum; 100% = growth in 10% serum. proliferation, % at 10 µM. actives 0.29% (n = 330,000). AID 2380;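 active = compounds whose signal lies at least 3.5 SD above the mean of all wells on their plate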
H9c2 protect: protects H9c2 cardiomyocytes from peroxide injury. H2O2 injury protection, ATPLite, 2 h. protection from H2O2 cell death, % at 20 µM. actives 0.63% (n = 360,000). AID 588492;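 active = compounds giving at least 50% protection of heart cells from peroxide-induced death in the single-dose screen, raw or plate-pattern-corrected value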
aDG glyco act: alpha-DG glycosylation activation | Pro5-aDG cells, alpha-DG glycosylation AlphaScreen (IIH6); 0% Pro5, 100% B10-LARGE cell signal | activation, % at 10 µM | actives 0.22% (n = 360,000);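 active = activation of at least 8% versus controls, or a plate z-score of at least 8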;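 also: Pro5 are CHO cells carrying HIG-tagged alpha-DG that lacks glycosylation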
FAS-TE conf: FAS thioesterase (human) inhibition, confirmation | shares compounds with FAS TE block | recombinant FAS-TE, OMFH fluorogenic substrate, fluorescence | inhibition, % at 15 µM | actives 45% (n = 2,300);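 active = compounds inhibiting the enzyme by at least 50% at 15 µM in any one of the replicates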
Numbers stand for hits; n = inactive; x = no result given.

SMILES	FAS TE block	TAG inh	Calpain2 inh	MIN6 prolif	H9c2 protect	aDG glyco act	FAS-TE conf
COC(=O)[C@]1(Cc2ccccc2)N[C@H](c2ccc(-c3ccc(F)cc3)cc2)[C@@H]2C(=O)N(C)C(=O)[C@@H]21	85.4	n	x	n	n	n	n
CCN1C(=O)[C@H]2[C@@H](c3ccc(-c4ccc(Cl)c(Cl)c4)cc3)N[C@@](Cc3ccccc3)(C(=O)OC)[C@H]2C1=O	89.2	n	x	n	n	n	n
O=C(CCN1C(=O)/C(=C\c2ccccc2Cl)SC1=S)Nc1cccnc1	57	n	x	n	n	n	54
Cc1cccc(NC(=O)c2c(F)c(F)c(F)c(F)c2F)c1	n	n	n	n	n	n	x
O=C(/C=C/c1ccc2c(c1)OCO2)NCCSCc1ccc(Cl)cc1Cl	n	n	n	n	n	n	x
Cc1ccc(OCC(O)CNC2CCCC2)c(C)c1 (centres undefined)	n	x	x	n	n	n	x
Cc1ccc(NC(=O)C2CCN(S(=O)(=O)c3ccc(C(C)(C)C)cc3)CC2)cc1S(=O)(=O)N1CCOCC1	88.9	n	x	x	n	n	n
O=C(CCN1C(=O)/C(=C/c2ccccc2F)SC1=S)Nc1cccnc1	n	n	x	n	n	n	x
Cc1ccc(NC(=O)CN(C)C(=O)/C=C/c2ccc3c(c2)OCO3)cc1	n	n	x	n	n	n	x
Cc1cc(C)c(S(=O)(=O)ON2C(=O)c3ccccc3C2=O)cc1C	90.8	x	n	n	n	n	95.0
O=C(CSc1nnc(-c2c[nH]c3ccccc23)o1)N1c2ccccc2CCc2ccccc21	55	x	n	n	n	n	n
CCc1nc2c(OCC(=O)c3ccc(Cl)cc3Cl)cccn2c1N(C)C(=O)c1cccs1	n	n	x	x	n	n	x
C=CCN1c2ccccc2[C@]23C[C@@H](C(=O)OC)N(C(=O)NCCC)C2=NC(C(=O)OC)=C(C(=O)OC)[C@H]13	79	n	n	n	n	n	n
O=C(COC(=O)c1cccc([N+](=O)[O-])c1)NC1CCCC1	61	x	x	n	n	n	68
O=C(/C=C/c1cccc([N+](=O)[O-])c1)NCCSCc1ccccc1Cl	75	x	n	n	n	n	n
CN(C(=O)COC(=O)c1c2c(nc3ccccc13)/C(=C/c1cccc([N+](=O)[O-])c1)CCC2)C1CCS(=O)(=O)C1 (centres undefined)	67	n	n	n	n	n	n
COc1ccccc1N1CC(C(=O)Nc2cc(C(F)(F)F)ccc2N2CCCC2)CC1=O (centres undefined)	62.9	n	x	n	n	n	65.2
Cc1nc(SCc2nc3c([N+](=O)[O-])cccc3[nH]2)c2oc3ccccc3c2n1	n	n	x	n	n	n	x
COC(=O)c1cc(C(=O)OCC(=O)NC2CCCC2)cc([N+](=O)[O-])c1	61	x	x	n	n	n	64
CN(CCO)c1nc2c(c(=O)n(Cc3ccc(Cl)cc3)c(=O)n2C)n1C	n	x	x	n	n	n	x
NCC12CC3CC(C1)CC(c1ccc(Br)cc1)(C3)C2	n	x	x	n	n	n	x
O=S(=O)(Nc1ccc(-c2csc(-c3ccccc3)n2)cc1)c1ccccc1	59	n	n	n	n	n	44
COc1cccc(CNC(=O)COC(=O)c2cc([N+](=O)[O-])ccc2N2CCCC2)c1	81	n	x	n	n	n	85
C=CCN(c1ccccc1OC)S(=O)(=O)c1cccc(C(=O)Nc2nnc(C3CC3)s2)c1	n	n	x	n	n	n	x
CCN(CC)C(=O)C(c1ccccc1)S(=O)(=O)N1CCOCC1 (centres undefined)	n	n	x	x	n	n	x
CC(Oc1cccc([N+](=O)[O-])c1)C(=O)NCCC1=CCCCC1 (centres undefined)	72	n	x	n	n	n	n
CC1N(C)c2cc(NC(=O)c3cccs3)c(P(=O)(Nc3ccc([N+](=O)[O-])cc3)N3CCOCC3)cc2C1(C)C (centres undefined)	52	n	n	n	n	n	n
CC1=CCC[C@H]2[C@H](C1)C(=O)C[C@@H](C)[C@]2(C)CC/C(=C/CO)CO	n	x	x	n	n	n	x
COC(=O)c1cc(C(=O)Nc2nnc(C3CC3)s2)cc([N+](=O)[O-])c1	51	x	n	n	n	n	60

Source: PubChem
